Measurements taken from PubChem BioAssay (EPA / NIEHS).
Results filed as inconclusive are left out. Activity calls are given as the source filed them. Rule for the calls, unless noted: active = hit-call score of the fitted dose curve at least 0.9, where 1 is the maximum; inconclusive = response in the unintended direction; inactive = score below 0.9.

Columns and labels:
[1] = BSK_4H_Eotaxin3: BioMAP Diversity Plus: 4H Assay for Eotaxin 3 Biomarker Activity (AID 2283000; active = hit-call score of the fitted dose curve at least 0.9, where 1 is the maximum; inactive = score below 0.9); conditions: primary human endothelial cells (HUVEC); actives raise or lower the signal
Outline: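 Endothelial primary cells (human umbilical vein) exposed to compound for 24 h. ELISA detection of Eotaxin-3.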

[2] = target: human Peroxisome Proliferator-activated Receptor alpha (PPARa), PPARA (gene 5465) (UniProt Q07869); assay: ATG_PPARa_TRANS: Attagene TRANS-FACTORIAL HepG2 Assay for human Peroxisome Proliferator-activated Receptor alpha (PPARa) (AID 2283001);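 for AC50: potency for gain of reporter signal over DMSO so agonist or activator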
Outline: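 Read-out is fluorescence of reporter cDNA fragments resolved by capillary electrophoresis after RT-PCR. Human HepG2 liver cells carried transfected PPARa-Gal4 chimera and GAL4-UAS reporter units, treated 24 h; activity scored as increase over DMSO.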

[3] = read-out: Intercellular Adhesion Molecule 1 (ICAM1), ICAM1 (gene 3383); assay: BSK_3C_ICAM1: BioMAP Diversity Plus: 3C Assay for Intercellular Adhesion Molecule 1 (ICAM1) Biomarker Activity (AID 2283003; active = hit-call score of the fitted dose curve at least 0.9, where 1 is the maximum; inactive = score below 0.9); conditions: primary human endothelial cells (HUVEC); actives raise or lower the signal
Outline: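 HUVEC primary cells stimulated under 3C conditions; ICAM1 measured by ELISA 24 h after compound dosing. Curves fitted bidirectionally against the DMSO baseline. Overt cytotoxicity checked by SRB staining of parallel cultures.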

[4] = BSK_3C_Proliferation: Cell Proliferation Assessment in the BioMAP Diversity Plus: 3C Assay (AID 2283006; active = hit-call score of the fitted dose curve at least 0.9, where 1 is the maximum; inactive = score below 0.9;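 for AC50: potency may reflect either rise or fall in cell number versus DMSO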); conditions: primary human endothelial cells (HUVEC)
Outline: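 Subconfluent HUVEC (3C system) cultured with chemical; relative cell number read at 48 h by sulforhodamine B total-protein staining (0.1% SRB after 10% TCA fixation, 560 nm). Bidirectional fit relative to DMSO.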

[5] = target: Peroxisome proliferator-activated receptor gamma (Homo sapiens) (UniProt P37231); assay: ATG_PPARg_TRANS: Attagene TRANS-FACTORIAL HepG2 Assay for human Peroxisome Proliferator-activated Receptor-gamma (PPARg) (AID 2283007)
Peroxisome proliferator-activated receptor gamma (Homo sapiens), sequence (P37231 whole entry, looked up, the tested form may be a part): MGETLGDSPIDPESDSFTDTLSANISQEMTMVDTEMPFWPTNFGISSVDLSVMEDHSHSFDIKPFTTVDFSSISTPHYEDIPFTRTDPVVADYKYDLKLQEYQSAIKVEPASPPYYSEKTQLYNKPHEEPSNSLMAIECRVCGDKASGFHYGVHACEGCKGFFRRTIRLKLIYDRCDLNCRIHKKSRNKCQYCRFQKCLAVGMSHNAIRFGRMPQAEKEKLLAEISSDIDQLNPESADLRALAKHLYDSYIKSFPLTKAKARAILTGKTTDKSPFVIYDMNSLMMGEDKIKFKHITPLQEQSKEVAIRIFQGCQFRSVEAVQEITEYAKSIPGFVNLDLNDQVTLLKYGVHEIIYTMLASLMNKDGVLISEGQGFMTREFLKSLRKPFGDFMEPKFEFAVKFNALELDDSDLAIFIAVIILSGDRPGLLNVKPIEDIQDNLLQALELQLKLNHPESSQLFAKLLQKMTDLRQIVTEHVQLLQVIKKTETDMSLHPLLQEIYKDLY
Outline: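 Read-out: reporter mRNA induction, detected by fluorescence after RT-PCR and capillary electrophoresis. Transiently transfected human HepG2 liver cells carrying a chimeric NR-Gal4 construct were dosed for 24 h; activity was fitted upward relative to DMSO.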

[6] = target: human RAR-related Orphan Receptor beta (RORb), RORB (gene 6096) (UniProt Q92753); assay: ATG_RORb_TRANS: Attagene TRANS-FACTORIAL HepG2 Assay for human RAR-related Orphan Receptor beta (RORb) (AID 2283010)
human RAR-related Orphan Receptor beta (RORb), RORB (gene 6096), sequence (Q92753 whole entry, looked up, the tested form may be a part): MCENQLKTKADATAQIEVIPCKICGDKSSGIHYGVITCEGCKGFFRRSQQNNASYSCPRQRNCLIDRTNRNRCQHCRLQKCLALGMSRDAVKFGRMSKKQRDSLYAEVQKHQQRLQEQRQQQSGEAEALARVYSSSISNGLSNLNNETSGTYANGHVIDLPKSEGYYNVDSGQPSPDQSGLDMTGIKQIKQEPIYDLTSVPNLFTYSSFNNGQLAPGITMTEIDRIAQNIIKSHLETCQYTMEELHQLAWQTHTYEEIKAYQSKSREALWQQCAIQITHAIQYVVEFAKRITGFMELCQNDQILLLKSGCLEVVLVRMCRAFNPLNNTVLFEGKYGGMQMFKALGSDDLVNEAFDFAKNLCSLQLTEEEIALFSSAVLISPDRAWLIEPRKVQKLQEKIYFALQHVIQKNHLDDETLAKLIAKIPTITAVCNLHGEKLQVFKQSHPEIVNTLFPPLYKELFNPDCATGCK
Outline: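 HepG2 cells transiently transfected with GAL4-UAS reporter units expressing chimeric NR-Gal4 protein; reporter mRNA measured 24 h after dosing by RT-PCR, 6-FAM labelling and capillary electrophoresis. Gain-of-signal fitted relative to DMSO baseline.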

[7] = read-out: Interleukin-1 alpha (IL1a), IL1A (gene 3552); assay: BSK_BE3C_IL1a: BioMAP Diversity Plus: BE3C Assay for Interleukin-1 alpha (IL1a) Biomarker Activity (AID 2283016; active = hit-call score of the fitted dose curve at least 0.9, where 1 is the maximum; inactive = score below 0.9); conditions: primary human bronchial epithelial cells; actives raise or lower the signal
Outline: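 Human primary bronchial epithelial cells, 24 h chemical exposure; IL-1a quantified by ELISA, fitted bidirectionally against DMSO. Cytotoxicity assessed in parallel by SRB total-protein staining at the time of measurement.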

[8] = read-out: Monocyte Chemoattractant Protein-1 (MCP1), CCL2 (gene 6347); assay: BSK_3C_MCP1: BioMAP Diversity Plus: 3C Assay for Monocyte Chemoattractant Protein-1 (MCP1) Biomarker Activity (AID 2283017; active = hit-call score of the fitted dose curve at least 0.9, where 1 is the maximum; inactive = score below 0.9); conditions: primary human endothelial cells (HUVEC); actives raise or lower the signal
Outline: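 Endothelial cells from human umbilical vein are dosed with chemical, cultured 24 h, then assayed for MCP-1 by ELISA; both increases and decreases are modelled against DMSO controls.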

[9] = read-out: Monocyte Chemoattractant Protein-1 (MCP1), CCL2 (gene 6347); assay: BSK_4H_MCP1: BioMAP Diversity Plus: 4H Assay for Monocyte Chemoattractant Protein-1 (MCP1) Biomarker Activity (AID 2283018; active = hit-call score of the fitted dose curve at least 0.9, where 1 is the maximum; inactive = score below 0.9); conditions: primary human endothelial cells (HUVEC); actives raise or lower the signal
Outline: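 Human umbilical vein endothelial cells (4H system) exposed to chemicals for 24 h in 96-well format. MCP-1 measured by ELISA; bidirectional fitting against DMSO, with SRB total-protein staining in parallel cultures for cytotoxicity.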

[10] = read-out: Human Leukocyte Antigen - DR isotype (HLADR), HLA-DRA (gene 3122); assay: BSK_3C_HLADR: BioMAP Diversity Plus: 3C Assay for Human Leukocyte Antigen - DR isotype (HLADR) Biomarker Activity (AID 2283019; active = hit-call score of the fitted dose curve at least 0.9, where 1 is the maximum; inactive = score below 0.9); conditions: primary human endothelial cells (HUVEC); actives raise or lower the signal
Outline: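 Endothelial cells from human umbilical vein are treated with test chemical; after 24 h, HLA-DR levels are measured by ELISA. Data are fitted in both directions using DMSO as the baseline.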

[11] = target: Retinoic acid receptor alpha (Homo sapiens) (UniProt P10276); assay: ATG_RARa_TRANS: Attagene TRANS-FACTORIAL HepG2 Assay for human Retinoic Acid Receptor alpha (RARa) (AID 2283005)
Outline: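 Reporter transcripts, measured by RT-PCR with fluorescent labeling and capillary electrophoresis after 24 h dosing, reflect activity of an exogenous human RARa–GAL4 fusion in transiently transfected HepG2. Fitted for increase relative to DMSO.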

[12] = target: Nuclear receptor subfamily 1 group I member 2 (Homo sapiens) (UniProt O75469); assay: ATG_PXR_TRANS: Attagene TRANS-FACTORIAL HepG2 Assay for human Pregnane X Receptor (PXR) (AID 2283008)
Nuclear receptor subfamily 1 group I member 2 (Homo sapiens), sequence (O75469 whole entry, looked up, the tested form may be a part): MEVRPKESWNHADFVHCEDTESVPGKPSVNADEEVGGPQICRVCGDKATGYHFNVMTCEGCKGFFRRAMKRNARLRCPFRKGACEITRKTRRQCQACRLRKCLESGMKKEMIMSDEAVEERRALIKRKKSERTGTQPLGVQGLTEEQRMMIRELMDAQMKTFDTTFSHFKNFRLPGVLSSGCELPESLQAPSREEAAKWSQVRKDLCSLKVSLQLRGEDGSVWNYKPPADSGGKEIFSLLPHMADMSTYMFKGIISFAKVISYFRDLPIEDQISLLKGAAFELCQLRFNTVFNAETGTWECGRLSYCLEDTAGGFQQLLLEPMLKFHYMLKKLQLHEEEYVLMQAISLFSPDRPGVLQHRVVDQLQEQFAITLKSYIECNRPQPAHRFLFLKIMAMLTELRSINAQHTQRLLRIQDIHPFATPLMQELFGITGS
Outline: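 Fluorescence intensity of FAM-labelled, HpaI-digested reporter amplicons, separated by capillary electrophoresis, quantifies induction. HepG2 cells with PXR-Gal4 trans-reporter system were exposed 24 h; DMSO defines baseline.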

[13] = target: Retinoic acid receptor RXR-alpha (Homo sapiens) (UniProt P19793); assay: ATG_RXRa_TRANS: Attagene TRANS-FACTORIAL HepG2 Assay for human Retinoid X Receptor alpha (RXRa) (AID 2283012)
Retinoic acid receptor RXR-alpha (Homo sapiens), sequence (P19793 whole entry, looked up, the tested form may be a part): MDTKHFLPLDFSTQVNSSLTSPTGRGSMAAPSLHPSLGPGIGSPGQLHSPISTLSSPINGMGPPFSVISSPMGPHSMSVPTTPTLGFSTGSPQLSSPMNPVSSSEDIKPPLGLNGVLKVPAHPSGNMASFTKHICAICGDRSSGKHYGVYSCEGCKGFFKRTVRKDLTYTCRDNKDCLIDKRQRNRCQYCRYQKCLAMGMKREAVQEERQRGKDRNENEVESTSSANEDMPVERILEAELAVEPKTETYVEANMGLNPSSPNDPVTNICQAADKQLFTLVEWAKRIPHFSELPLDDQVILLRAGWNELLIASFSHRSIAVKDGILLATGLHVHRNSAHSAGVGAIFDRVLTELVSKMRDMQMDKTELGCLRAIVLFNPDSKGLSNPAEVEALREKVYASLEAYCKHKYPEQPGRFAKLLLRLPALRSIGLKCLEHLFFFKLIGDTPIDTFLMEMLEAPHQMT
Outline: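 HepG2 cells transiently transfected with GAL4-UAS reporter units and chimeric RXRa-Gal4 protein, treated 24 h. Reporter mRNA measured by RT-PCR, fluorescent labelling, HpaI digestion and capillary electrophoresis. Induction fitted against DMSO.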

[14] = target: human Retinoid X Receptor beta (RXRb), RXRB (gene 6257) (UniProt P28702); assay: ATG_RXRb_TRANS: Attagene TRANS-FACTORIAL HepG2 Assay for human Retinoid X Receptor beta (RXRb) (AID 2283013)
human Retinoid X Receptor beta (RXRb), RXRB (gene 6257), sequence (P28702 whole entry, looked up, the tested form may be a part): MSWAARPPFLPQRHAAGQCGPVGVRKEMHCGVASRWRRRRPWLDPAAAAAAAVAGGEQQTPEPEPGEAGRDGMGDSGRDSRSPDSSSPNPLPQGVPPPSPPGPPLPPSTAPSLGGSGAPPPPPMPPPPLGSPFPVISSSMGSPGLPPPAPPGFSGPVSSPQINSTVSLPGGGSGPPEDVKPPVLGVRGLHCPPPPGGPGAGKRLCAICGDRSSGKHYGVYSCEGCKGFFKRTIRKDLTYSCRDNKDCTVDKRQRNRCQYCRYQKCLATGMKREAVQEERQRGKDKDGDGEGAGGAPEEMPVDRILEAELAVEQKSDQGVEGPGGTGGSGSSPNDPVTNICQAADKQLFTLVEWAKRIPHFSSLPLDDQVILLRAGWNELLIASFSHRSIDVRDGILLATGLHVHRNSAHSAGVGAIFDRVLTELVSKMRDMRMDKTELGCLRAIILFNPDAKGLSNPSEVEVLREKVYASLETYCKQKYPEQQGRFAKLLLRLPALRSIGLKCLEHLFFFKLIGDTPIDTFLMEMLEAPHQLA
Outline: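 HepG2 cells were transiently transfected with multiplexed GAL4-UAS reporters and a chimeric RXRb-Gal4 construct, then exposed for 24 h. Reporter mRNA was quantified by RT-PCR, FAM labeling, HpaI digestion and capillary electrophoresis; gain of signal was scored against DMSO.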

[15] = target: human Peroxisome Proliferator-activated Receptor delta (PPARd), PPARD (gene 5467) (UniProt Q03181); assay: ATG_PPARd_TRANS: Attagene TRANS-FACTORIAL HepG2 Assay for human Peroxisome Proliferator-activated Receptor delta (PPARd) (AID 2283002)
human Peroxisome Proliferator-activated Receptor delta (PPARd), PPARD (gene 5467), sequence (Q03181 whole entry, looked up): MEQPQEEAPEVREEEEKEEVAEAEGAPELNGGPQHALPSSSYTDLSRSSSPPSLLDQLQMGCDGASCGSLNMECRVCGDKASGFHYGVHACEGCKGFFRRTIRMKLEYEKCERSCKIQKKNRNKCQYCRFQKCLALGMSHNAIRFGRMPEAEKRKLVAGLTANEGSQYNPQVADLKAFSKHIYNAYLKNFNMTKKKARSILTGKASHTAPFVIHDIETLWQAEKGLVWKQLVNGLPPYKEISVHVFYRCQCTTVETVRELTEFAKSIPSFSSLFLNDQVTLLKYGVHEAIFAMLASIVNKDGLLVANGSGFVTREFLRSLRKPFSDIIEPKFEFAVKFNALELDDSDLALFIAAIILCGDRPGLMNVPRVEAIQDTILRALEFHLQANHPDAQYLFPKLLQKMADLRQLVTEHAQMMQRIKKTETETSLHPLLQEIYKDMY
Outline: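 Cell-based TRANS reporter: HepG2, transient MRTU transfection, 24 h exposure. Readout = reporter mRNA (RT-PCR/CE, 6-FAM). Gain-of-signal fit vs DMSO control.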

[16] = target: human Retinoic Acid Receptor gamma (RARg), RARG (gene 5916) (UniProt P13631); assay: ATG_RARg_TRANS: Attagene TRANS-FACTORIAL HepG2 Assay for human Retinoic Acid Receptor gamma (RARg) (AID 2283009)
human Retinoic Acid Receptor gamma (RARg), RARG (gene 5916), sequence (P13631 whole entry, looked up, the tested form may be a part): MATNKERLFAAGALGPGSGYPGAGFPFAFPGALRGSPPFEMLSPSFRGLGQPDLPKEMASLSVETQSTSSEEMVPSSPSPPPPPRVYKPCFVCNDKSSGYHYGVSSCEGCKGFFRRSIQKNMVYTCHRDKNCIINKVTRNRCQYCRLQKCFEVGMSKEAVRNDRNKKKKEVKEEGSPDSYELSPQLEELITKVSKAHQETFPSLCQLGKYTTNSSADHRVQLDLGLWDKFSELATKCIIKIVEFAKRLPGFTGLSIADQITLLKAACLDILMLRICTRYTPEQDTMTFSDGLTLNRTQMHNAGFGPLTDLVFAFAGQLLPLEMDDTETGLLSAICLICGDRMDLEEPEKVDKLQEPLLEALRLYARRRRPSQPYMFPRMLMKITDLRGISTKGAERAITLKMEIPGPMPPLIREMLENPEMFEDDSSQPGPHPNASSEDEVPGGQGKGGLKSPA
Outline: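 HepG2 transiently transfected with GAL4-UAS reporter units and chimeric NR-Gal4 constructs; 24 h compound exposure. Reporter mRNA quantified by RT-PCR, FAM labeling, HpaI digestion and capillary electrophoresis; gain-of-signal versus DMSO.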

[17] = read-out: E-selectin (Homo sapiens) (UniProt P16581); assay: BSK_3C_Eselectin: BioMAP Diversity Plus: 3C Assay for Eselectin Biomarker Activity (AID 2283015; active = hit-call score of the fitted dose curve at least 0.9, where 1 is the maximum; inactive = score below 0.9;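 note: cell surface E-selectin protein quantified by ELISA 24 h after dosing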); conditions: primary human endothelial cells (HUVEC); actives raise or lower the signal
Outline: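 Human vascular endothelium from umbilical vein is exposed to test chemicals for 24 h. E-selectin levels are read by ELISA and compared with DMSO controls.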

[18] = target: human Retinoic Acid Receptor beta (RARb), RARB (gene 5915) (UniProt P10826); assay: ATG_RARb_TRANS: Attagene TRANS-FACTORIAL HepG2 Assay for human Retinoic Acid Receptor beta (AID 2283004)
human Retinoic Acid Receptor beta (RARb), RARB (gene 5915), sequence (P10826 whole entry, looked up, the tested form may be a part): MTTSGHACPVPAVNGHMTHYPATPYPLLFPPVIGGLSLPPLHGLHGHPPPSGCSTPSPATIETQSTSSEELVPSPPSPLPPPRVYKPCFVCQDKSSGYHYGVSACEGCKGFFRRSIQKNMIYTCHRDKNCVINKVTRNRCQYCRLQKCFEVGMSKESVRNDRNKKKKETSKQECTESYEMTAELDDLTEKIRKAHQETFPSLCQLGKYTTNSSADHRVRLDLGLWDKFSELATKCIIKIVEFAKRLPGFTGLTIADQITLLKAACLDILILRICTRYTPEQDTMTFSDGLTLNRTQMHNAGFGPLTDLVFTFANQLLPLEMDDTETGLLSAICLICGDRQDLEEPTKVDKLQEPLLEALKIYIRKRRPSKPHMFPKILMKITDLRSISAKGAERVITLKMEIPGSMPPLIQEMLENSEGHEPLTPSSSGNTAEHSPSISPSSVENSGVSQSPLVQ
Outline: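 HepG2, transient MRTU transfection, NR–Gal4 chimera, 24 h treatment; RT-PCR plus CE fluorescence detection of reporter mRNA; gain of signal vs DMSO.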

[19] = target: human RAR-related Orphan Receptor gamma (RORg), RORC (gene 6097) (UniProt P51449); assay: ATG_RORg_TRANS: Attagene TRANS-FACTORIAL HepG2 Assay for human RAR-related Orphan Receptor gamma (RORg) (AID 2283011)
human RAR-related Orphan Receptor gamma (RORg), RORC (gene 6097), sequence (P51449 whole entry, looked up, the tested form may be a part): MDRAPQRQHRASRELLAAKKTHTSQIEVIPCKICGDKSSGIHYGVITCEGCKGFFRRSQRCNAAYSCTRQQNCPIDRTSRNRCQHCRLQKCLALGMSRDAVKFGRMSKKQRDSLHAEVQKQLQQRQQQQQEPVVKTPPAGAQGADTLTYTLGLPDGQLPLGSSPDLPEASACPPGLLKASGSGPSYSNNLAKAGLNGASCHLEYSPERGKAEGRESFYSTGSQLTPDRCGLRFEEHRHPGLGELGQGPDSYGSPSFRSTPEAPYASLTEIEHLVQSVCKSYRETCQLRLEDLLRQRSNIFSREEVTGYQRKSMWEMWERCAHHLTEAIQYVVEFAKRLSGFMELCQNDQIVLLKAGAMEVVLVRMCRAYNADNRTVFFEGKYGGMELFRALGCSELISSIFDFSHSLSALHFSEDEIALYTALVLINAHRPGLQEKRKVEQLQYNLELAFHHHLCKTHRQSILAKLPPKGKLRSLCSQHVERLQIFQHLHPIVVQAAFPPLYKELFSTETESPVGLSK
Outline: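 Activity is scored as increase in GAL4-UAS reporter mRNA over DMSO, detected by fluorescent RT-PCR and capillary electrophoresis in HepG2 cells transiently expressing a RORg-Gal4 chimera, 24 h after dosing.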

[20] = target: human Thyroid Receptor alpha (THRa1), THRA (gene 7067) (UniProt P10827); assay: ATG_THRa1_TRANS: Attagene TRANS-FACTORIAL HepG2 Assay for human Thyroid Receptor alpha (THRa1) (AID 2283014)
human Thyroid Receptor alpha (THRa1), THRA (gene 7067), sequence (P10827 whole entry, looked up, the tested form may be a part): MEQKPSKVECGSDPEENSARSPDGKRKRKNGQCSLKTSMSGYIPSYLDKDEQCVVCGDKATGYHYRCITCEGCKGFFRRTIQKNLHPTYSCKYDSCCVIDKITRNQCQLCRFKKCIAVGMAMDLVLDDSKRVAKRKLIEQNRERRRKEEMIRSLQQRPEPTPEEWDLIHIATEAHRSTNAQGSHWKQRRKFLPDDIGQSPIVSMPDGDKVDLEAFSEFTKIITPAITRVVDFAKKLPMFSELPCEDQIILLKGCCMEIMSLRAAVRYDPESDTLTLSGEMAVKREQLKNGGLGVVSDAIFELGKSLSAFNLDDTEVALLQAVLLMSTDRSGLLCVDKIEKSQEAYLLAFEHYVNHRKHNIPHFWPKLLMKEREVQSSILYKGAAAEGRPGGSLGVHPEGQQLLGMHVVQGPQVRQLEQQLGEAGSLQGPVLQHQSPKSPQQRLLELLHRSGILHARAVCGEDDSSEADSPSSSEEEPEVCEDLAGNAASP
Outline: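 First, HepG2 cells receive multiple GAL4-UAS reporter units and the chimeric receptor. They are then dosed for 24 h, after which RNA is reverse-transcribed, amplified, labelled, HpaI-cut and sized by capillary electrophoresis; gain relative to DMSO is scored.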

Measured: AC50

CCCCN(CCO)CCO
inactive: [1] | [2] | [3] | [4] | [5] | [6] | [7] | [8] | [9] | [10]

C=C(C)C(N)=O
inactive: [1] | [3] | [11] | [4] | [7] | [8] | [9] | [10]

c1ccc(Sc2ccccc2)cc1
inactive: [2] | [3] | [5] | [12] | [13]
active: [1] 30.7 µM | [4] 27.6 µM | [14] 100 µM | [7] 33.2 µM | [8] 29.1 µM | [9] 20 µM | [10] 30.3 µM

CC(C)(C)c1cccc(O)c1
inactive: [1] | [2] | [15] | [3] | [11] | [4] | [5] | [16] | [7] | [8] | [9] | [10]
active: [12] 27.2 µM | [14] 66.4 µM

O=S(=O)(O)C(F)(F)C(F)(F)OC(F)(F)C(F)(F)F
inactive: [1] | [3] | [4] | [17] | [7] | [8] | [9] | [10]

C=C(F)C(=O)OC(C(F)(F)F)C(F)(F)F
inactive: [1] | [3] | [4] | [7] | [8] | [9] | [10]

CCCCCCCCCCCCCC(=O)OCC
inactive: [2] | [15] | [18] | [11] | [16] | [19] | [20]

O=C(O)C(F)(F)C(F)(F)C(F)(F)C(F)(F)C(F)(F)C(F)(F)C(F)(F)C(F)F
inactive: [1] | [3] | [4] | [7] | [8] | [9] | [10]

CCCCCCCCCCCCOCCOS(=O)(=O)O
inactive: [15] | [12]
active: [2] 9.73 µM | [5] 18.7 µM

O=Cc1ccccc1O
inactive: [2] | [15] | [5] | [12] | [16] | [6] | [19] | [13] | [14] | [20]

CC(=O)Oc1c(C)c(C)c2c(c1C)CC[C@@](C)(CCC[C@H](C)CCC[C@H](C)CCCC(C)C)O2
inactive: [2] | [15] | [18] | [11] | [5] | [12] | [19] | [14]

ClCCOCCOCCCl
inactive: [2] | [15] | [18] | [11] | [5] | [6] | [19] | [13] | [20]

N#CCCCC(C#N)CCC#N (stereo not drawn)
inactive: [2] | [15] | [18] | [12] | [16] | [13] | [14] | [20]

CCC(=O)OC(C)(C)C1CC=C(C)CC1 (stereo not drawn)
inactive: [2] | [15] | [5] | [6] | [13]
active: [12] 33.1 µM

C/C=C(\C)C(=O)OC/C=C(\C)CCC=C(C)C
active: [5] 12.3 µM | [14] 4.63 µM
inactive: [2] | [15] | [12] | [6] | [20]

CCCCCCCCCCCCOC(C)=O
inactive: [2] | [15] | [11] | [12] | [16] | [6] | [19] | [14]

CCCCOCCOCCOCCO
inactive: [2] | [15] | [18] | [13] | [20]

CC/C=C\CCOC(C)OCC (stereo not drawn)
inactive: [2] | [15] | [5] | [12] | [6]
